Measurements: paper PMC4336329 (PLoS ONE, 2015)
Out of some 310,000 compounds screened, about 14,000 (4.5%) showed an effect of 50% or more. The effect is printed as a negative number. The full list was thinned out, with strong results kept by preference.

Target: human ether-à-go-go-related gene (hERG) potassium channel (human, UniProt Q12809)
Test: primary screen, population patch clamp on CHO cells stably expressing hERG; higher = less effect of the substance
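Note: peak tail current of the secondary pulse compared with the same well before compound.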

human ether-à-go-go-related gene (hERG) potassium channel, sequence (Q12809 whole entry, looked up): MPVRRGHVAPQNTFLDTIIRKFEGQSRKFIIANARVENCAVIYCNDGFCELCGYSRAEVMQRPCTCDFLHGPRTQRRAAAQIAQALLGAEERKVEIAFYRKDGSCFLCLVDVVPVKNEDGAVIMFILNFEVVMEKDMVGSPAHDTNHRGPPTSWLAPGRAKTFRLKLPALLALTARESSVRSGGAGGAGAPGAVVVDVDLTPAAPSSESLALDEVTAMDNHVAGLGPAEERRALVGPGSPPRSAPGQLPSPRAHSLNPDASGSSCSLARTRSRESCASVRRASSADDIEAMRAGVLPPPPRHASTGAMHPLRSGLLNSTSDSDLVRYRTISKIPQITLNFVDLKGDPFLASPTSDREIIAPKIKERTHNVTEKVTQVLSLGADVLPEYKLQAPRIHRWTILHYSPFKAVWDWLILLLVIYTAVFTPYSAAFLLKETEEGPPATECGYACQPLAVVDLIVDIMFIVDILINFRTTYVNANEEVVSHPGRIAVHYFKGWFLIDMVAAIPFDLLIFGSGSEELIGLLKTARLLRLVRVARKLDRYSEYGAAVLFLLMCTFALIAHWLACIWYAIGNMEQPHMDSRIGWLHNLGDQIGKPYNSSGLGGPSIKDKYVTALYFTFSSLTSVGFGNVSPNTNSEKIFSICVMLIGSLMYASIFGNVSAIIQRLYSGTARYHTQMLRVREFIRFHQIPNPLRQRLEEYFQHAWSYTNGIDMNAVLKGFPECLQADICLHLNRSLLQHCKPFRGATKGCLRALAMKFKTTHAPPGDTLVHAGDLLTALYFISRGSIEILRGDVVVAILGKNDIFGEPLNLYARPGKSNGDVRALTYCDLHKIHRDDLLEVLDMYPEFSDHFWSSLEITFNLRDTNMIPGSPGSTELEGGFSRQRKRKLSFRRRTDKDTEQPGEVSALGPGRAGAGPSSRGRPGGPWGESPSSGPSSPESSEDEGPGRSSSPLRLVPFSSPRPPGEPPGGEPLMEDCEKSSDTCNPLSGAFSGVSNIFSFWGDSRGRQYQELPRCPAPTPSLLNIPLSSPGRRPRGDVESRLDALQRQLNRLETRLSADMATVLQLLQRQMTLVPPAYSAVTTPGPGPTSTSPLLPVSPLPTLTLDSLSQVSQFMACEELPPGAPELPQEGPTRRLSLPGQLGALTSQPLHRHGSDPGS

In order of falling “hERG current change (%, negative = inhibition) at 10uM” value:
1. CC(=O)Nc1cc(C)nn1-c1nc(C)cc(C)n1  25.4%
2. COc1ccc(Cl)cc1NC(=O)CSc1nc2sccc2c(=O)[nH]1  25.2%
3. Cc1cc(C)nc(-n2nc(C)cc2NC(=O)C(C)C)n1  16.9%
4. O=C(CNS(=O)(=O)/C=C/c1ccccc1)OC1CCOC1=O (stereo not shown)  15.9%
5. CC1(C)O[C@@H]2[C@H](O1)[C@@H](COS(=O)(=O)[O-])O[C@H]2n1cnc2c(N)ncnc21.[K+]  15.7%
6. CCC(=O)N(CC)c1nc(-c2cc(OC)ccc2OC)cs1  15%
7. COCCn1c(SCCN2CCOCC2)nc2c1c(=O)[nH]c(=O)n2C  14.2%
8. COc1ccc(-c2nc(CSCC(=O)N3CCN(C)CC3)c(C)o2)cc1OC  11.7%
9. O=C(CCN1C(=O)NC2(CCCC2)C1=O)Nc1cccc(S(=O)(=O)N2CCOCC2)c1  10.7%
10. CCCCCC(=O)N/N=C(\C)c1ccc(Cl)cc1  9.87%
11. COc1cccc(Nc2nc(-c3cccs3)nc3ccccc23)c1  9.19%
12. COc1ccc(CCNC(=O)C2CCC(=O)N(C3CCCCCC3)C2)cc1 (stereo not shown)  8.9%
13. C=CCn1c(SCCN2CCOCC2)nc2c1c(=O)[nH]c(=O)n2C  8.38%
14. Cc1ccc(CN(Cc2cccnc2)C(=S)Nc2cccc(Cl)c2C)cc1  8.32%
15. O=C(COc1ccc(C(=O)NCCc2ccccc2)cc1)Nc1ccccc1  7.64%
16. C=C(C)C(=O)Nc1cccc(C2=NOC3(C2)C[C@@H](C(N)=O)N(C(=O)C(=C)C)C3)c1 (stereo partly shown)  7.14%
17. CCOc1ccc(-c2nc(N)ncc2Oc2cccc(OC)c2)c(O)c1  6.7%
18. O=C(CCNC(=O)c1ccccc1)NCCCc1ccccc1  6.54%
19. C/C(=N\NC(N)=O)c1ccc(Cl)cc1  6.12%
20. COc1cccc(-c2nn(CCC#N)cc2C(=O)Nc2ccccc2Cl)c1  5.09%
21. O=C(NCc1ccncc1)C(=O)NCC1OCCCN1S(=O)(=O)c1cc(F)ccc1F (stereo not shown)  4.86%
22. CCOC(=O)CSc1ccc2nnc(CCNS(=O)(=O)c3ccc(C)cc3)n2n1  4.23%
23. CN(Cc1nc2ccccc2c(=O)[nH]1)C(=O)c1ccc(S(=O)(=O)N(C)C)cc1  4.04%
24. CC(/C=C/c1ccccc1)=N\NC(=O)c1ccc2c(c1)OCCO2  3.3%
25. CCc1c(C)nc(SCC(=O)N2CCCCC2)[nH]c1=O  3.18%
26. CCC(=O)N1CCc2cc(S(=O)(=O)N3CCc4ccccc43)ccc21  2.61%
27. O=C(NC1CCCCC1)c1cc(-c2ccc(O)cc2)on1  0.886%
28. Cc1nn(-c2nc3ccccc3[nH]2)c(N)c1-c1ccccc1  0.295%
29. COc1cc([N+](=O)[O-])ccc1NC(=O)Cc1ccc(F)cc1  0.277%
30. CCCCNc1ccc(S(N)(=O)=O)cc1[N+](=O)[O-]  -0.608%
31. O=C(CSC(=S)N1CCOCC1)Nc1nccs1  -1.54%
32. Cc1onc(-c2ccccc2)c1C(=O)N1CCN(S(=O)(=O)c2ccccc2Br)CC1  -1.99%
33. CCCOc1ccc(OCCSc2ncccn2)cc1  -2.55%
34. O=C(CSc1ncnc2c1nnn2Cc1ccccc1F)NCC1CCCO1 (stereo not shown)  -2.7%
35. COc1ccc2[nH]c(C)c(CCNCc3cccnc3)c2c1.O=C(O)C(=O)O  -3.77%
36. C=C(C)Cn1c(SCCN2CCOCC2)nc2c1c(=O)[nH]c(=O)n2C  -4.61%
37. Cc1c(Cl)cccc1NC(=S)N1CC2CC(C1)c1cccc(=O)n1C2 (stereo not shown)  -4.67%
38. COc1cccc(OC)c1OCCOc1ccc(C(=O)c2ccccc2)cc1  -4.82%
39. Cc1nn(C(C)C(=O)NCCCN2CCCCC2C)c(=O)c2c1sc1ccccc12 (stereo not shown)  -5.22%
40. CN1c2ccccc2Oc2nnc(Cl)cc21  -5.87%
41. CCSc1nnc(N2C(=O)CC(c3ccsc3)C3=C2CC(C)(C)CC3=O)s1 (stereo not shown)  -6.24%
42. Cc1cc(C)n(-c2nc(N(C)C)nc(N3CCOCC3)n2)n1  -6.78%
43. COc1ccccc1C(=O)Oc1cc(N)n(S(=O)(=O)c2ccc(C)cc2)n1  -7.77%
44. CN1/C(=C\C(=S)NC(=O)c2cccc(Br)c2)C(C)(C)c2ccccc21  -7.85%
45. Cc1nn(C(C)C(=O)NCCCN(Cc2ccccc2)C(C)C)c(=O)c2c1sc1ccccc12 (stereo not shown)  -11.7%
46. CCCCCn1c(SCCC(C)C)nc2c1c(=O)[nH]c(=O)n2C  -11.9%
47. CN(Cc1cccc(Cl)c1Cl)CC(O)COc1ccccc1.O=C(O)C(=O)O (stereo not shown)  -12%
48. O=C(Nc1ccc(C(F)(F)F)cc1)C1CCN(c2cnccn2)CC1  -12.5%
49. CC(=O)N1N=C(c2ccccc2)CC1c1cn(Cc2ccccc2)c2ccccc12 (stereo not shown)  -13.6%
50. COCC(=O)N/N=C\c1cccc(OC)c1OC/C=C/c1ccccc1  -15.6%
51. Cc1ccc(S(=O)(=O)CCC(=O)Nc2ccc3c(c2)OCO3)cc1  -16%
52. Clc1ccc2oc(SCc3cccnc3)nc2c1  -16.2%
53. COc1ccc(CN(C)Cc2ccccc2)c(OC)c1OC  -16.9%
54. CC(C)CCn1c(SCCN2CCOCC2)nc2c1c(=O)[nH]c(=O)n2C  -17.7%
55. CCN1CCCC1CNC(=O)c1cc2c(=O)n(C)c3ccccc3c2n1C (stereo not shown)  -18.5%
56. CCN(CC)CCCNC(=O)C(C)n1nc(C)c2sc3ccccc3c2c1=O (stereo not shown)  -19.7%
57. Cc1cc(NC(=O)CSc2cc(Cl)ccc2Cl)n(-c2ccccc2)n1  -20.2%
58. CCc1ccc(NC(=O)CNCc2ccc(OC)c(OC)c2)cc1.O=C(O)C(=O)O  -21.3%
59. COc1ccccc1Nc1nnc(SCc2nnc(-c3cc(OC)c(OC)c(OC)c3)o2)s1  -21.7%
60. CCC(C(=O)Nc1cc(C)cc(C)n1)c1ccccc1 (stereo not shown)  -23.6%
61. Cc1[nH]c2ccc(OC(F)(F)F)cc2c1CCNCc1cccc([N+](=O)[O-])c1  -25.4%
62. Cc1ccc(C)c(S(=O)(=O)N2CCN(C(=O)Nc3ccccc3)CC2)c1  -26.1%
63. COc1ccc2[nH]c(C)c(CCNCc3cn(C)c4ccccc34)c2c1.O=C(O)C(=O)O  -27.8%
64. Cc1nn(C(C)C(=O)NCCCN2CCCCCC2)c(=O)c2c1sc1ccccc12 (stereo not shown)  -28.1%
65. Cc1[nH]c2ccc(OC(F)(F)F)cc2c1CCNCc1ccc(Cl)cc1.O=C(O)C(=O)O  -34.5%
66. CCN(CC)S(=O)(=O)c1ccc(OC)c(NC(=O)c2ccc([N+](=O)[O-])cc2)c1  -34.9%
67. O=C(Cc1ccccc1)Nc1cc([N+](=O)[O-])ccc1N1CCOCC1  -36.2%
68. O=C(/C=C/c1ccc([N+](=O)[O-])s1)N1CCN(c2ccccc2)CC1  -37%
69. CCC(=O)N(CCCN(C)C)c1nc(-c2cc(OC)ccc2OC)cs1.Cl  -37.3%
70. O=C(/C=C/c1ccc([N+](=O)[O-])s1)N1CCCCC1  -38.7%
71. COc1ccc(CN(C)CCc2ccccn2)c(OC)c1OC.O=C(O)C(=O)O  -38.9%
72. CCN1CCN(c2cc3c(nn2)Oc2ccccc2N3C)CC1  -41.1%
73. CCN(CC(=O)Nc1cc(C)nn1-c1nc(C)cc(C)n1)Cc1ccccc1  -42.8%
74. Cc1ccc(S(=O)(=O)N2CCN(Cc3nc4ccccc4[nH]3)CC2)cc1C  -45.1%
75. CCCCCn1c(SCCOCC)nc2c1c(=O)[nH]c(=O)n2C  -46.8%
76. COc1ccc(CNCCc2c(C)[nH]c3ccc(OC(F)(F)F)cc23)c(OC)c1.O=C(O)C(=O)O  -51%
77. CCOc1cccc(CNCCc2c(C)[nH]c3ccc(OC(F)(F)F)cc23)c1O.O=C(O)C(=O)O  -51.9%
78. O=C(/C=C/c1ccc([N+](=O)[O-])s1)N1CCCC1  -52.9%
79. COc1ccc(CNCC(=O)Nc2cc(C)nn2-c2nc(C)cc(C)n2)cc1OC  -56.8%
80. Cc1cc(C)nc(-n2nc(C)cc2NC(=O)CNC(C)c2ccccc2)n1 (stereo not shown)  -62.2%
81. COc1ccc(CN(C)CC(O)COc2ccc(C(=O)c3ccccc3)cc2)c(OC)c1OC (stereo not shown)  -63.7%
82. C/C(Cl)=C/Cn1c(SCCN2CCOCC2)nc2c1c(=O)[nH]c(=O)n2C  -64.6%
83. CCN(CC)CCCN(C(C)=O)c1nc(-c2cc(OC)ccc2OC)cs1.Cl  -65.8%
84. CCCCCn1c(SCCN2CCOCC2)nc2c1c(=O)[nH]c(=O)n2C  -66.5%
85. CCCCC(O)(CCCC)C(=O)N/N=C(\C)c1ccc(Cl)cc1  -66.9%
86. CCC(C(=O)Nc1cc(C)nn1-c1nc(C)cc(C)n1)c1ccccc1 (stereo not shown)  -67.7%
87. CCC(C(=O)NCCCN(CC)Cc1ccccc1)n1nc(C)c2sc3ccccc3c2c1=O (stereo not shown)  -68.1%
88. CCC1CCCCN1CCCNC(=O)C(C)n1nc(C)c2sc3ccccc3c2c1=O (stereo not shown)  -69.8%
89. CCCCCCn1c(SCCN2CCOCC2)nc2c1c(=O)[nH]c(=O)n2C  -74.6%
90. COc1ccc(CN(C)CC(O)COC(c2ccccc2)c2ccccc2)c(OC)c1OC (stereo not shown)  -76.7%
91. CN1c2ccccc2Oc2nnc(N3CCN(Cc4ccccc4)CC3)cc21  -78%
